Source: PubChem
SW480 rerep = A quantitative high throughput screen for small molecules that induce DNA re-replication in SW480 colon adenocarcinoma cells; SW480 DNA re-replication, Hoechst DNA content imaging, 48 h; Potency, µM (top dose mostly 46.1 µM), for the others: top-dose re-replication activation, usual class: activators; 1.8% of 340,000 active; AID 624297, 2012; also: % of control where 0% means no effect; nearly all actives have a fitted effect of over 55% in size
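Per well, 250 cells were exposed to pinned compound for 48 hr. Nuclear DNA was visualised with Hoechst (40 min, 37 C) and total object intensity recorded by fluorescence scanning.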
KB-V1 MDR tox = qHTS assay for MDR1-selective chemotherapeutics: Primary screen using the drug-selected MDR subline cells KB-V1. KB-V1 MDR cells viability, CellTiter-Glo, 72 h. Potency, µM (top dose mostly 46.1 µM), usual class: cytotoxic. 3.4% of 400,000 active. AID 1347076, 2019; also: % is scaled to controls: 0 for no effect and ±100 for the full control effect; nearly all actives have a fitted effect of over 60% in size
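Compound-treated KB-V1 multidrug-resistant cells, 72 h, 37 degrees C; viability by CellTiter-Glo. Fitted qHTS curves give the values.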
KB-3-1 tox = qHTS assay for MDR1-selective chemotherapeutics: Primary screen using the parental adenocarcinoma cell KB-3-1; KB-3-1 viability, CellTiter-Glo ATP luminescence, 72 h; Potency, µM (highest dose often 46.1 µM), hits mostly cytotoxic; 1.4% of 400,000 active; AID 1347075, 2019; also: % is scaled to controls: 0 for no effect and ±100 for the full control effect; nearly all actives have a fitted effect of over 60% in size
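KB-3-1 parental drug-naive adenocarcinoma cells in DMEM/10% FBS, incubated 72 h at 37 C with pin-transferred compounds across a concentration series. Viability by CellTiter-Glo luminescence; concentration-response curves fitted after normalization.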
RORgamma inh = qHTS for inhibitors of ROR gamma transcriptional activity; Nuclear receptor ROR-gamma (Mus musculus), P51450; Potency, µM (titrated, usually from 53.6 µM), for the others: at the top dose activity change, negative = inhibition, usual class: inhibitors; Drosophila S2 Gal4-RORgamma UAS-luciferase reporter, 20 h; 5.4% of 310,000 active; also: % is scaled to controls: 0 for no effect and ±100 for the full control effect; nearly all actives have a fitted effect of over 60% in size
Target sequence (P51450 whole entry, looked up, the tested form may be a part): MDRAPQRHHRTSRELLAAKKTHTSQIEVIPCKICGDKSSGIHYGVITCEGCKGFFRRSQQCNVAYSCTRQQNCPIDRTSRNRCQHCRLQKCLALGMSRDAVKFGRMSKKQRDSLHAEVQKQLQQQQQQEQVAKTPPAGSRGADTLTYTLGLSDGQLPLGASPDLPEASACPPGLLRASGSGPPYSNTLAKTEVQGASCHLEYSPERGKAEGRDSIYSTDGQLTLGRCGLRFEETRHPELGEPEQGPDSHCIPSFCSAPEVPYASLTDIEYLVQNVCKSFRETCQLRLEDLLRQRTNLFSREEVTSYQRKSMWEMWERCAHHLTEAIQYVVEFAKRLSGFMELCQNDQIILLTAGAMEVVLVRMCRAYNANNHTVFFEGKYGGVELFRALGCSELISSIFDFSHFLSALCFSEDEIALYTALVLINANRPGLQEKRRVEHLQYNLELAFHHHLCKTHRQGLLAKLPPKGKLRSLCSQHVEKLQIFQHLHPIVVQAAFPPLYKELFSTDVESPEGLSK
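Stably transfected Drosophila Schneider cells are the test system, with ROR gamma fused to Gal4 and luciferase under UAS control; luminescence is read after 20 hr of 700 uM copper sulfate induction at ambient temperature.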
VP16 counter = VP16 counterscreen qHTS for inhibitors of ROR gamma transcriptional activity. Drosophila S2 Gal4-VP16 UAS-luciferase, luminescence, 20 h. Potency, µM (highest dose often 53.6 µM), for the others: at the top dose activity, negative = inhibition, usual class: inhibitors. 3.5% of 310,000 active. AID 2546, 2010;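 also: Gal4-VP16 expression switched on by copper sulfate through the metallothionein promoter; % is scaled to controls: 0 for no effect and ±100 for the full control effect; nearly all actives have a fitted effect of over 50% in size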
MCF10A rereplic = A quantitative high throughput screen for small molecules that induce DNA re-replication in MCF 10a normal breast cells; Potency, µM (titrated, usually from 46.1 µM), for the others: top-dose activity, positive = re-replication, hits mostly activators; MCF 10A DNA re-replication, Hoechst nuclear intensity, 48 h; 2.9% of 350,000 active; also: % of control where 0% means no effect; nearly all actives have a fitted effect of over 50% in size
Numbers without * were called inactive; i = inactive; u = inconclusive; x = no result given; ! = repeats disagree; [ ] = dose if it differs, or a comment. Compounds with a hit are over-represented: about 10% of the library has one in this group of screens. Calls follow the shape of the dose curve; as a rule, active = well fitted curve in the direction sought with a large enough effect; inconclusive = small, poorly fitted or top-dose-only effect, or another doubt; inactive = no such curve, though single readings can be large; an effect the other way counts as inactive or inconclusive. Potency is read from the fitted curve at half-maximal effect.

SMILES	SW480 rerep	KB-V1 MDR tox	KB-3-1 tox	RORgamma inh	VP16 counter	MCF10A rereplic
CCN(CC)CCNC(=O)C1CCN(c2cc(C)nc3c(-c4ccc(Cl)cc4)c(C)nn23)CC1	x	i	u	x	x	x
COc1ccc(OCC(=O)Nc2ccc(S(=O)(=O)N(C)c3ccccc3)cc2)cc1	3%	u	i	x	x	2%
O=C(Nc1ccc(S(=O)(=O)N2CCOCC2)cc1)C1CCN(S(=O)(=O)c2ccccc2)CC1	4%	i	u	x	x	-5%
Cc1ccc(NC(=S)NCc2ccc(F)cc2)c(C)c1	u	i	i	5.6µM*	5.6µM*	-9%
COc1ccc(N(C(C)=O)S(=O)(=O)c2cccc3cccnc23)cc1	-1%	u	i	35%	0%	0%
CCc1cccc(NC(=O)Cn2c(=O)n(CC(=O)NCCc3ccccc3)c(=O)c3ccccc32)c1	x	i	i	x	x	x
Cc1cccc(C(=O)Nc2cccc(C(=O)OCc3cc(=O)n4nc(C5CC5)sc4n3)c2)c1	x	i	i	x	x	x
CCC1=[N+](CC(=O)c2ccc(Br)cc2)CCn2c(C)ccc21	-12%	u	u	27%	-1%	u
CCCOc1ccc(-c2nnn(CC(=O)Nc3cccc(C(=O)OC)c3)n2)cc1	8%	13µM*	i	-11%	-9%	16%
CCn1cc(C(=O)NCc2ccc(Cl)cc2)c(=O)c2cc(S(=O)(=O)N(C)C3CCCCC3)ccc21	x	i	i	x	x	x
C/C(=N/Nc1cc(-c2ccccc2)nc(-c2ccccc2)n1)c1ccc(O)cc1	-2%	18µM*	u	-1%[10 µM]	-28%	18µM*
O=C(Nc1ccc2sccc2c1)c1ccc(Cl)s1	-2%	i	i	u	-20%	18µM*
CCOC(=O)c1cc(C(=O)NNC(=O)c2cccc([N+](=O)[O-])c2)c(C)nc1C	u	u	i	x	x	2%
COc1cccc(/C=C2\SC(=S)N(CCCC(=O)Nc3ccc(C(=O)O)cc3)C2=O)c1	24%	u	i	-8%	-6%	7%
O=C(Nc1ccc2nc(N3CCOCC3)sc2c1)c1cc2ccccc2o1	x	u	i	x	x	x
Cc1ccc(S(=O)(=O)NC(=O)C2(C)CCN2C(=O)CCc2ccc(Cl)cc2Cl)nc1 (stereo unspecified)	x	i	i	x	x	x
COc1ccc(CC(=O)Nc2nncs2)cc1OC	8.2µM*	i	i	-4%	-3%	-8%
CCOC(=O)CCN(c1ccccc1)S(=O)(=O)c1ccc2[nH]c(=O)ccc2c1	x	u	i	x	x	x
Cc1ccc(/C=C2/SC(=S)N(CCCC(=O)Nc3ccc(O)cc3)C2=O)cc1	u	u	u	0.4µM*	u	u
N#CC(c1ccccc1)c1ccc2c(C(F)(F)F)cc(C(F)(F)F)nc2n1 (stereo unspecified)	-3%[9.22 µM]	i	u	11µM*	u	u
Cc1ccc2nc(SCC(=O)NC3CCCc4ccccc43)[nH]c2c1 (stereo unspecified)	u	15µM*	u	1%	-12%	15µM*
CCOC(=O)C1CCCN(C(=O)c2cc3c(-c4cccc(OC)c4)nn(C)c3s2)C1 (stereo unspecified)	u	6.5µM*	u	15%[0.365 µM]	x	6.5µM*
COc1ccc(Nc2cc(C)nc3ncnn23)cc1	22%	i	i	x	x	u
Cc1[nH]c(=S)c(C#N)c(C)c1Cc1ccccc1	-6%	i	i	3.5µM*	8.9µM*	-2%
COc1ccc(CNC(=O)Nc2nc(C(N)c3ccccc3)cs2)cc1 (stereo unspecified)	x	i	i	x	x	x
SMILES	SW480 rerep	KB-V1 MDR tox	KB-3-1 tox	RORgamma inh	VP16 counter	MCF10A rereplic
CC1(C)Cc2c(sc3nc(SCC(=O)NCc4ccco4)n(-c4ccccc4)c(=O)c23)CS1	-1%[9.22 µM]	i	i	28%	15%	7.1µM*
COc1ccc(-c2cc(C(C)=O)c(C)n2CCC(=O)Nc2cc(Cl)ccc2C)cc1	x	u	i	x	x	x
Cc1ccc(CNC(=O)C2c3ccccc3C(=O)N3CCc4ccccc4C23)o1 (stereo unspecified)	u	i	i	-1%	-7%	18µM*
Cc1ccc(NC(=O)CSc2nc(-c3ccco3)cc(C(F)(F)F)n2)c(C)c1	x	i	u	x	x	x
NNc1ccc2nnc(C(F)(F)C(F)(F)C(F)(F)F)n2n1	2%	u	i	-29%	4%	0%
COc1ccccc1NC(=O)c1sc2ncn(Cc3ccccc3Cl)c(=O)c2c1C	x	i	i	x	x	x
CCC(=O)NC(=S)Nc1ccccc1F	4%	i	i	13µM*	u	3%
COc1ccccc1CNC(=O)CCn1c(=O)c2ccccc2n(CC(=O)Nc2ccc(C)cc2C)c1=O	x	i	i	x	x	x
Cc1nc(SCCC(=O)O)c2cc(-c3ccccc3)sc2n1	-3%	i	i	0.89µM*	0.5µM*	11%
CCOC(=O)c1c(N)sc2c(OCC)c(Br)ccc12	21µM*	i	i	u	u	u
CC(=NCc1ccco1)c1c(O)n(C2CCCCC2)c(=O)[nH]c1=O	12%	5.8µM*	i	32%	-4%	6%
Cc1ccc(-c2cc3c(N4CCN(c5cc(C)ccc5C)CC4)nccn3n2)cc1	x	i	u	x	x	x
CCCC12CN3CC(C)(CN(C1)C3c1ccc(OCc3ccccc3)cc1)C2=O (stereo unspecified)	x	i	i	x	x	x
CC(C)C[C@H]1COc2cccc(N3CCC[C@H]3CO)c2S(=O)(=O)N1	x	i	i	x	x	x
Oc1ccc(N=Nc2cccc(C(F)(F)F)c2)cc1C=Nc1ccc(N2CCOCC2)cc1	u	i	i	-44%[10 µM]	5%	5.8µM*
Cc1ccc(NC(=O)c2cc(-c3ccccc3)nn2-c2ccccc2)c(Br)c1	0%	i	u	u	u	u
COc1ccc(S(=O)(=O)N2CCC(C(=O)NCCOc3ccccc3F)CC2)cc1OC	-2%	23µM*	i	x	x	-4%
CCN(CC)S(=O)(=O)c1cc(C)ccc1SC	23µM*	i	i	u	-15%	1%
O=C(CN1CCCN(Cc2ccccc2Cl)S1(=O)=O)NCc1ccccc1	x	i	u	x	x	x
